Laboratory results: PubChem BioAssay (Tox21)
Results filed as inconclusive are left out. Entries that show only a call come without a potency. Active and inactive are the calls of the source. Calls come from the whole dose curve; as a rule, active = well fitted cell-killing curve with a large enough effect in the repeat runs; inconclusive = weak or mixed curves, or effect the other way; inactive = flat fitted curve, though single readings scatter.

Experiment: cAMP Responsive Elements (CRE) small molecule antagonists, cell-based qHTS assay: qHTS cell viability counter screen (AID 2060913); note: nearly all actives have a fitted effect of over 40% in size
Conditions: CRE-bla HEK293T viability, CellTiter-Glo luminescence, 5 h; series mostly up to 92.4 µM
Outline: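 Cytotoxicity counter screen multiplexed with the CRE-bla antagonist read: HEK293T cells in DMEM with dialyzed FBS and 25 mM HEPES were treated 3 hrs under 0.25 uM final NKH477, then viability measured by CellTiter-Glo luminescence.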

Row | Structure (SMILES) | Potency
1 | Cc1c(Nc2ncccc2C(=O)O)cccc1C(F)(F)F | inactive
2 | CCCCCCCCC(=O)OCC | inactive
3 | O=Cc1cccc(Br)c1 | inactive
4 | Fc1ccc(C(c2ccc(F)cc2)N2CCNCC2)cc1 | inactive
5 | CCCCOC(=O)C(C)CC (stereo not given) | inactive
6 | CCN(CC)CC(=O)Oc1ccc(NC(C)=O)cc1 | inactive
7 | COC(=O)c1c(C)cc(O)c(C)c1O | inactive
8 | COc1ccc(C(=O)c2cccc(O)c2)c(OC)c1 | inactive
9 | CC(C)(O)C(=O)O | inactive
10 | CCOCCC(=O)OCC | inactive
11 | Nc1ccc2cc(S(=O)(=O)O)cc(O)c2c1 | inactive
12 | O=C1NC(=O)c2cccc3cccc1c23 | inactive
13 | CCCNC(C)C(=O)Nc1ccccc1C (stereo not given) | inactive
14 | Cc1c(N)cccc1C(F)(F)F | inactive
15 | O=C(O)c1ccc2cc(C(=O)O)ccc2c1 | inactive
16 | O=C(c1cc(O)c(O)c(O)c1)c1ccc(O)c(O)c1O | inactive
17 | O=[N+]([O-])c1cccc(Cl)c1 | inactive
18 | CN(C)CCC=C1c2ccccc2CCc2ccccc21 | inactive
19 | NCC(=O)CCC(=O)O | inactive
20 | CCCCCCCC(=O)OC | inactive

Row | Structure (SMILES) | Potency
21 | CC(=O)N[C@@H](CC(C)C)C(=O)O | inactive
22 | Cc1occc(=O)c1O | inactive
23 | COc1cc(N)ccc1C | inactive
24 | CCOC(=O)[C@H](CCc1ccccc1)N[C@H]1CS[C@H](c2cccs2)CN(CC(=O)O)C1=O | inactive
25 | CCc1c(C)[nH]c2c1C(=O)C(CN1CCOCC1)CC2 (stereo not given) | inactive
26 | CCC(C)C1CCCCC1=O (stereo not given) | inactive
27 | C=CCNCC=C | inactive
28 | C/C=C/c1ccc(OC)c(OC)c1 | inactive
29 | C[C@H]1O[C@@H](n2cc(F)c(=O)[nH]c2=O)[C@H](O)[C@@H]1O | inactive
30 | CCCCCC[C@@H](CCC)C(=O)O | inactive
31 | O=C(/C=C/c1ccccc1)OCCc1ccccc1 | inactive
32 | CC(CNC1CCCCC1)OC(=O)c1ccccc1 (stereo not given) | inactive
33 | O=c1[nH][nH]c(=O)c2cc([N+](=O)[O-])ccc12 | inactive
34 | Nc1c(S(=O)(=O)O)cc(Br)c2c1C(=O)c1ccccc1C2=O | inactive
35 | CCCOC(=O)C(C)O (stereo not given) | inactive
36 | O=C(O)Cc1csc(-c2ccc(Cl)cc2)n1 | inactive
37 | COCCOCCOCCOCCOC | inactive
38 | CCc1ccccc1CC | inactive
39 | C=CCc1ccc(O)c(OC)c1 | inactive
40 | Cc1ccc2ccc(Cl)cc2n1 | inactive

Experiment: cAMP Responsive Elements (CRE) small molecule agonists, cell-based qHTS assay: qHTS cell viability counter screen (AID 2060914); note: nearly all actives have a fitted effect of over 50% in size
Conditions: CRE-bla HEK293T viability, CellTiter-Glo luminescence, 5 h; series mostly up to 92.4 µM
Outline: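 Luminescence read-out (CellTiter-Glo, 30 min RT) of ATP-based viability in CRE-bla HEK 293T cells, run in the same wells as the β-lactamase reporter assay after 3 h compound treatment at 37 °C.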

Row | Structure (SMILES) | Potency
41 | Cc1c(Nc2ncccc2C(=O)O)cccc1C(F)(F)F | inactive
42 | CCCCCCCCC(=O)OCC | inactive
43 | O=Cc1cccc(Br)c1 | inactive
44 | Fc1ccc(C(c2ccc(F)cc2)N2CCNCC2)cc1 | inactive
45 | CCCCOC(=O)C(C)CC (stereo not given) | inactive
46 | CCN(CC)CC(=O)Oc1ccc(NC(C)=O)cc1 | inactive
47 | COC(=O)c1c(C)cc(O)c(C)c1O | inactive
48 | COc1ccc(C(=O)c2cccc(O)c2)c(OC)c1 | inactive
49 | CC(C)(O)C(=O)O | inactive
50 | CCOCCC(=O)OCC | inactive
51 | Nc1ccc2cc(S(=O)(=O)O)cc(O)c2c1 | inactive
52 | O=C1NC(=O)c2cccc3cccc1c23 | inactive
53 | CCCNC(C)C(=O)Nc1ccccc1C (stereo not given) | inactive
54 | Cc1c(N)cccc1C(F)(F)F | inactive
55 | O=C(O)c1ccc2cc(C(=O)O)ccc2c1 | inactive
56 | O=C(c1cc(O)c(O)c(O)c1)c1ccc(O)c(O)c1O | inactive
57 | O=[N+]([O-])c1cccc(Cl)c1 | inactive
58 | CN(C)CCC=C1c2ccccc2CCc2ccccc21 | inactive
59 | NCC(=O)CCC(=O)O | inactive
60 | CCCCCCCC(=O)OC | inactive

Row | Structure (SMILES) | Potency
61 | CC(=O)N[C@@H](CC(C)C)C(=O)O | inactive
62 | Cc1occc(=O)c1O | inactive
63 | COc1cc(N)ccc1C | inactive
64 | CCOC(=O)[C@H](CCc1ccccc1)N[C@H]1CS[C@H](c2cccs2)CN(CC(=O)O)C1=O | inactive
65 | CCc1c(C)[nH]c2c1C(=O)C(CN1CCOCC1)CC2 (stereo not given) | inactive
66 | CCC(C)C1CCCCC1=O (stereo not given) | inactive
67 | C=CCNCC=C | inactive
68 | C/C=C/c1ccc(OC)c(OC)c1 | inactive
69 | C[C@H]1O[C@@H](n2cc(F)c(=O)[nH]c2=O)[C@H](O)[C@@H]1O | inactive
70 | CCCCCC[C@@H](CCC)C(=O)O | inactive
71 | O=C(/C=C/c1ccccc1)OCCc1ccccc1 | inactive
72 | CC(CNC1CCCCC1)OC(=O)c1ccccc1 (stereo not given) | inactive
73 | O=c1[nH][nH]c(=O)c2cc([N+](=O)[O-])ccc12 | inactive
74 | Nc1c(S(=O)(=O)O)cc(Br)c2c1C(=O)c1ccccc1C2=O | inactive
75 | CCCOC(=O)C(C)O (stereo not given) | inactive
76 | O=C(O)Cc1csc(-c2ccc(Cl)cc2)n1 | inactive
77 | COCCOCCOCCOCCOC | inactive
78 | CCc1ccccc1CC | inactive
79 | C=CCc1ccc(O)c(OC)c1 | inactive
80 | Cc1ccc2ccc(Cl)cc2n1 | inactive
